Source: PubChem BioAssay (Tox21)
Results filed as inconclusive are left out. A call without a number means that no potency is given here. A number with no mark means an inactive call. Calls of active or inactive are those of the source. Calls come from the whole dose curve; as a rule, active = well fitted cell-killing curve with a large enough effect in the repeat runs; inconclusive = weak or mixed curves, or effect the other way; inactive = flat fitted curve, though single readings scatter.

Assay: qHTS RealTime-Glo MT Cell Viability Assay in HEK293 cells - 0 hour (AID 1224880); note: top concentration of the series differs between compounds; nearly all actives have a fitted effect of over 45% in size
Conditions: RealTime-Glo luminescence; series mostly up to 76.8 µM
Procedure, shortened: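 Luminescence, which tracks viable cell number through reduction of the prosubstrate to a NanoLuc substrate, was read over continuous 37 C culture. Cells (600/well) were premixed with reagent and rested 5 h before 23 nL of compound in DMSO was pinned.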

| SMILES | Potency | activity change, negative = cytotoxicity |
| --- | --- | --- |
| O=C(CCNNC(=O)c1ccncc1)NCc1ccccc1 | inactive | – |
| CCCN1C[C@H](CSC)C[C@@H]2c3cccc4[nH]cc(c34)C[C@H]21 | inactive | – |
| CC(C)NCC(O)COc1ccc(COCCOC(C)C)cc1 (centres undefined) | inactive | – |
| O=C(O)c1cc(Br)c(O)c(Br)c1 | inactive | – |
| C[Si](C)=O | – | -1.57% [at 6.97 µM] |
| Oc1ccccc1-c1nnco1 | inactive | – |
| O=C1c2ccccc2C(=O)C1c1ccccc1 | inactive | – |
| CC(=O)N[C@@H](CCC(=O)O)C(=O)O | inactive | – |
| Cc1cccc(C)c1NC(=O)c1ccccc1C(=O)O | inactive | – |
| Oc1cn2c(n1)Nc1ccc(Cl)c(Cl)c1C2 | – | -2.73% [at 15.8 µM] |
| c1ccc2c(c1)ccc1c3ccccc3ccc21 | inactive | – |
| C=C(C)C(=O)OCCOP(=O)(O)OCCOC(=O)C(=C)C | inactive | – |
| CC(C)CCCC(C)(C)O | inactive | – |
| CCCCCCCCSCC | inactive | – |
| CCOc1cc(NC(C)=O)ccc1C(=O)OC | inactive | – |
| COc1cc2c(cc1OC)[C@@H]1CC(=O)[C@@H](CC(C)C)CN1CC2 | inactive | – |
| COC(=O)c1ccccc1C(=O)c1ccc(OCCN2CCCCC2)cc1 | inactive | – |
| COc1cc(C(=S)N2CCOCC2)cc(OC)c1OC | inactive | – |
| CC(N)C(=O)OC(C)(C)Cc1ccc(Cl)cc1 (centres undefined) | inactive | – |
| CCCCCCCCCCCCCC | inactive | – |
| CCCCCCN | inactive | – |
| CN(C)c1ccc(C=O)cc1 | inactive | – |
| O=S(=O)(O)c1cc(O)c2ccc(Nc3ccccc3)cc2c1 | inactive | – |
| CCCCOCCOC(=O)COc1nc(Cl)c(Cl)cc1Cl | inactive | – |
